In PubChem BioAssay AID2717 (Broad Institute, 2010):
The whole screen tested about 300,000 compounds, of which about 3,200 (1.1%) were called active. This excerpt belongs to a sample that is enriched for actives. Values without a mark were called inactive. Cut-off read from the data, not from the text of the source: active = inhibition above about 75%; inconclusive = no clear call, values can overlap the other calls; inactive = below that; tested in HMLE shEcad cells.

assay: cancer stem cell viability inhibitors, primary screen, luminescence (AID 2717); conditions: cancer stem cell-like cells viability, at 7.5 µM, hits give high values

SMILES	inhibition
Cn1nnnc1SCC(=O)Nc1cccc(S(=O)(=O)N2CCCCC2)c1	1.58%
Nc1nonc1-n1nnc(C(=O)N/N=C/c2cc(Br)ccc2O)c1CSC1=NCCS1	108% (active)
COc1cccc(/C=C/c2ccc3ccccc3n2)c1OC(C)=O	104% (active)
CCCCCCSc1ccc(-c2nc3ccc(Cl)cn3c2NCc2ccccc2)cc1	61.1%
O=C(Nc1cc(S(=O)(=O)N2CCOCC2)ccc1N1CCOCC1)c1c(F)cccc1Cl	-17.5%
O=C(CSc1nnc(-c2ccncc2)o1)Nc1cccc(Cl)c1	7.36%
O=S(=O)(Nc1ccc(O)c2ccccc12)c1ccc(OC(F)(F)F)cc1	106% (active)
COc1ccc(C(=O)OCC(=O)c2cc(C)n(CC3CCCO3)c2C)cc1[N+](=O)[O-] (stereo not given)	37.8%
C[C@H](CO)N1C[C@H](C)[C@@H](CN(C)C(=O)Nc2ccc3c(c2)OCO3)Oc2c(cccc2N(C)C)C1=O	-12.1%
COCCN(C(=O)c1ccco1)c1nnc(-c2ccc(OC)cc2)s1	-23%
CC(=O)c1c(C)[nH]c(C(=O)COC(=O)c2cccs2)c1C	-12.4%
Cc1cccc(C)c1NC(=O)CNC(=O)c1ccc2c(c1)OCCO2	14.6%
Cc1cc(C)cc(OCC(=O)OCC(=O)NC2CCCC2)c1	7.95%
COCCn1c(C)cc(C(=O)CN2c3cccc4cccc(c34)S2(=O)=O)c1C	12.1%
CCOC(=O)C1=C(NC(=S)NC(=O)c2ccccc2)c2ccccc2CC1(C)C	3.23%
CCOC(=O)N1CCN(C(=O)COCc2cc(-c3ccc4c(c3)OCO4)on2)CC1	-12.8%
CCN1/C(=C/c2ccc3ccc(C)cc3[n+]2CC)Sc2ccccc21	17.6%
CC1CCCCC1NC(=O)Cn1c(=O)cnc2ccccc21 (stereo not given)	0.34%
O=C1CC(c2ccccc2)=NN1c1ccc([N+](=O)[O-])cc1	101% (active)
Cc1ccc(CC(=O)Nc2ccc(S(=O)(=O)N3CCOCC3)cc2)cc1C	6.62%
Cc1ccc2c(N)c(C(=O)c3ccccc3)sc2n1	45.8%
CSc1ncc(Cl)c(C(=O)Nc2cc(C)ccc2C)n1	4.07%
COc1ccc(C)cc1NC(=O)CSc1cccc[n+]1[O-]	-18.1%
Cc1ccc(NNC(=O)c2c(F)cccc2Cl)cc1Cl	-4.9%
CC1(C)Cc2ccccc2/C(=C/C(=O)c2ccccc2)N1	78.5% (active)
